Screens (PubChem)
Hits are enriched below; roughly 2.5% of the tested compounds scored in any of these assays.
aSyn 5UTR inh: 5' untranslated region of α-synuclein, MLPCN primary screen | inhibition, % (tested at 7.5 µM) | alpha-synuclein 5'UTR reporter, inhibitor activity | hit rate 0.82% among 300,000 | AID 1813; in the data active = inhibition above about 60%;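 note: H4 neuroglioblastoma cells stably carrying SNCA 5'UTR luciferase fusion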
TMEM16A inh: mouse TMEM16A channel inhibition, primary screen | HEK293 TMEM16A/YFP iodide influx fluorescence, ionomycin | hit rate 1.2% among 310,000 | Q8BHY3 | normalized B-score (activity score, 25-100; higher = stronger inhibition) at 10 µM | AID 588511;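 active = ratio plate-corrected score three or more library SD toward inhibition, starting fluorescence score within five deviations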;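 note: score derived from kinetic fluorescence span divided by baseline fluorescence per well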
Target sequence (Q8BHY3 whole entry, looked up): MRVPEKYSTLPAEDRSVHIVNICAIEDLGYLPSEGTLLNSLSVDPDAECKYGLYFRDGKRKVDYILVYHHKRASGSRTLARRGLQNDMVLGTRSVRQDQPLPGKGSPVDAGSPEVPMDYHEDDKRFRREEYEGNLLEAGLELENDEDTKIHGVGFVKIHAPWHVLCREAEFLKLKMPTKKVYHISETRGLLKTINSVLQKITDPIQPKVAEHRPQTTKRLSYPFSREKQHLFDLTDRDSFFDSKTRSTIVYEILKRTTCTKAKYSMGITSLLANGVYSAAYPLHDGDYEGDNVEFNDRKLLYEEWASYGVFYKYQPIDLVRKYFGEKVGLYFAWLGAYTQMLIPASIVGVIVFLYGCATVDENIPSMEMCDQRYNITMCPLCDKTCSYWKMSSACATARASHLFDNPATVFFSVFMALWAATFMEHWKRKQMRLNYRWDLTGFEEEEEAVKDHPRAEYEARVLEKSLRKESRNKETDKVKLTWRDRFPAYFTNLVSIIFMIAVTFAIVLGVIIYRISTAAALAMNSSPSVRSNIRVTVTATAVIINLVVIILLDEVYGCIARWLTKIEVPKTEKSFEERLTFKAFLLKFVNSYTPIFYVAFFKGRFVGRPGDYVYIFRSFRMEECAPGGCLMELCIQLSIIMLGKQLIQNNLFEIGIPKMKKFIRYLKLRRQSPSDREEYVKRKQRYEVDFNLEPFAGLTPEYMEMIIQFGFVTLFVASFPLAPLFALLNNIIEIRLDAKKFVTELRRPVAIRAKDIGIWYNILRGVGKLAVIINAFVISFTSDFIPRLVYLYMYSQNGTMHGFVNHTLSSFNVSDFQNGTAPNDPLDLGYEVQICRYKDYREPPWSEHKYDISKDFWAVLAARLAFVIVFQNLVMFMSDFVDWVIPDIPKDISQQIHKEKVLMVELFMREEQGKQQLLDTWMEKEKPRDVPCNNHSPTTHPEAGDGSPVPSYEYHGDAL
TMEM16A act: activates or potentiates the mouse TMEM16A chloride channel; Q8BHY3; AID 623877; hit rate 0.3% among 340,000; HEK293 TMEM16A/YFP-H148Q/I152L, iodide quench fluorescence; hits give low values; B-score at 10 µM;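 active = fluorescence-ratio B-score plate-corrected deviation score at least 3 library SD below zero, with starting fluorescence score within 5 deviations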;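 note: channel opened by trigger with iodide after compound preincubation; score built on the fluorescence ratio of max minus min over baseline; more negative score means more quench and so TMEM16A activation or potentiation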
697 NFkB inh: inhibitors of the PMA/ionomycin-induced NF-kB reporter in 697 B cells. 697 B-cell NF-kB luciferase reporter, 16 h. inhibition, % at 4 µM. hit rate 0.33% among 330,000. AID 435022; in the data active = inhibition above about 35%
KLF5 inh: kruppel-like factor 5 inhibition; DLD-1 KLF5 promoter-luciferase reporter, luminescence; inhibition, % at 5 µM; hit rate 0.23% among 290,000; AID 1700;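 active = inhibition above a per-plate limit of that plate's mean compound inhibition plus 3 SD, cut at about 60% in these data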;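 note: higher means less KLF5 promoter-driven luciferase light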
Jurkat NFkB inh: lowers PMA/ionomycin-induced NF-kB signal in Jurkat cells | AID 435003 | PMA/ionomycin-induced NF-kB luciferase reporter, luminescence | inhibition, % at 4 µM | hit rate 0.53% among 330,000; in the data active = inhibition above about 50%
TMEM16A reconf: re-confirmation of mouse TMEM16A chloride channel inhibitors | hit rate 39% among 2,300 | inhibition, % at 10 µM | HEK293 TMEM16A/YFP-H148Q, iodide quench fluorescence; ionomycin added to raise cell calcium | shares compounds with TMEM16A inh | AID 652189;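 active = mean duplicate percent inhibition, scaled so buffer wells are 0 and the reference blocker 100, over three buffer SD above buffer mean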
TMEM16A Ca cntr: counter-screen for TMEM16A inhibitors: effect on calcium mobilization | hit rate 2% among 2,300 | TMEM16A/YFP HEK293, Fluo4 calcium mobilization | shares compounds with TMEM16A inh | calcium response (% of ionomycin), % at 10 µM | AID 652231;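 active = duplicate-averaged calcium signal over 20% of the ionomycin maximum, relative to buffer baseline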;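 note: each well's signal is peak minus trough fluorescence divided by its pre-addition baseline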
YFP-HEK293 quench: counter-screen for TMEM16A inhibitors: effect in parental YFP-HEK293 cells. shares compounds with TMEM16A inh. iodide YFP quench, ionomycin. YFP ratio F(max-min)/F0 at 10 µM. 2,300 tested, under 10 active. AID 652233;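 active = yellow fluorescent protein signal ratio exceeding the buffer control mean by over 5 SD of those controls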;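 note: ratio is mean of duplicate wells from kinetic YFP trace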
ClC-1 inh: blocks the rat ClC-1 voltage-dependent chloride channel | shares compounds with TMEM16A inh | CHO ClC-1-YFP, iodide influx fluorescence quench; iodide control reads 0, buffer control 100 | ratio percent, % at 10 µM | 2,300 tested, under 10 active;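 active = duplicate-mean ratio percent above the mean of iodide-only control wells, which defines zero, plus 5 of their SD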;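 note: higher percent means stronger block of ClC-1 iodide influx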
Large screens that a line does not name were inactive (follow-up assays come after a bar, where shown).

CN1c2ccsc2C(O)=C(C(=S)Nc2ccc(F)c(Cl)c2)S1(=O)=O	TMEM16A inh 25 | TMEM16A reconf 21% | TMEM16A Ca cntr inactive | YFP-HEK293 quench inactive | ClC-1 inh inactive
CCCc1nnc(NC(=O)c2cn(CC)c3cc(N4CCN(C)CC4)c(F)cc3c2=O)s1	none
CC(=O)Nc1ccc(S(=O)(=O)N2CCN(C(=O)c3ncoc3-c3cccc(F)c3)CC2)cc1	TMEM16A inh 100 | TMEM16A reconf inactive | TMEM16A Ca cntr inactive | YFP-HEK293 quench inactive | ClC-1 inh inactive
COc1ccccc1C(CNC(=O)C(C)Oc1ccc(Br)cc1)N1CCCC1 (configuration not stated)	none (no result: KLF5 inh)
Cc1ccc(NC(=O)C(C)NS(=O)(=O)c2ccc(F)cc2)cc1C (configuration not stated)	TMEM16A inh 25 | TMEM16A reconf inactive | TMEM16A Ca cntr inactive | YFP-HEK293 quench inactive | ClC-1 inh inactive
COc1ccc(OC)c(C(=O)CN2C(=O)C(=O)N(C3CCCC3)C2=O)c1	none (no result: aSyn 5UTR inh, TMEM16A inh, KLF5 inh)
COc1ccc(NC2CCCN(C(=O)c3ccc4[nH]c(C)c(C)c4c3)C2)cc1OC (configuration not stated)	none
CCc1ccc(-c2nc(CN3CCC(C(=O)NCCN(CC)c4ccccc4)CC3)c(C)o2)cc1	none
O=c1c(Sc2ccccc2)c(C(F)(F)F)[nH]n1-c1ccccc1	TMEM16A inh 100 | TMEM16A reconf 23.5% | TMEM16A Ca cntr inactive | YFP-HEK293 quench inactive | ClC-1 inh inactive
CC(C)(CC(=O)N1CCN(c2ccc(Cl)cc2)CC1)CC1=NS(=O)(=O)c2ccccc2N1	TMEM16A inh 25 | TMEM16A reconf inactive | TMEM16A Ca cntr inactive | YFP-HEK293 quench inactive | ClC-1 inh inactive
COc1ccc(-c2nc(-c3ccc(Br)o3)no2)cc1OC	none
O=C(Nc1cccc(-c2cnc3ccccc3n2)c1)c1ccccc1	none
CCn1nc(NS(=O)(=O)c2ccc([N+](=O)[O-])cc2)c2cc3cccc(C)c3nc21	TMEM16A inh 25 | TMEM16A reconf 21.5% | TMEM16A Ca cntr inactive | YFP-HEK293 quench inactive | ClC-1 inh inactive
O=S(=O)(Nc1nc2ccccc2s1)c1ccc(Cl)s1	TMEM16A inh 100 | TMEM16A reconf 30% | TMEM16A Ca cntr inactive | YFP-HEK293 quench inactive | ClC-1 inh inactive
CN(C)CCCn1c2c(c(SCC(=O)Nc3cccc4ccccc34)nc1=O)CCCC2	none (no result: KLF5 inh)
Cc1ccccc1-c1cc(C(=O)n2cccn2)c2cc(Cl)ccc2n1	TMEM16A inh 25 | TMEM16A reconf inactive | TMEM16A Ca cntr inactive | YFP-HEK293 quench inactive | ClC-1 inh inactive
CNc1nc2c(-c3ccc(Cl)cc3)nnn2c2ccccc12	none
Cc1ccc(-n2nnnc2SCc2nnc(-c3ccccc3Br)o2)c(C)c1	TMEM16A inh 100 | TMEM16A reconf inactive | TMEM16A Ca cntr inactive | YFP-HEK293 quench inactive | ClC-1 inh inactive
COc1ccccc1CNC(=O)c1nn(-c2ccc(C)cc2)c(=O)c2c1c1ccccc1n2C	none | TMEM16A reconf inactive | TMEM16A Ca cntr inactive | YFP-HEK293 quench inactive | ClC-1 inh inactive
c1ccc(Cn2c(-c3ccco3)nc3nc4ccccc4nc32)cc1	none
Cc1ccc(Sc2ncccc2COC(=O)Nc2c(C)cccc2C)cc1	TMEM16A inh 100 | TMEM16A reconf inactive | TMEM16A Ca cntr inactive | YFP-HEK293 quench inactive | ClC-1 inh inactive
Cc1ccc(Cl)cc1NC(=O)CC(O)(C(F)(F)F)C(F)(F)F	TMEM16A inh 100 | TMEM16A reconf 42% | TMEM16A Ca cntr inactive | YFP-HEK293 quench inactive | ClC-1 inh inactive
CC(=O)c1cnc(SCc2ccc(Cl)cc2)nc1C	none
Cn1c(SCC(=O)Nc2ccc3c(c2)OCCO3)nnc1-c1ccco1	TMEM16A inh 100 | TMEM16A reconf inactive | TMEM16A Ca cntr inactive | YFP-HEK293 quench inactive | ClC-1 inh inactive
Cc1ccc(C(=O)CSc2nc3ccccc3c(=O)[nH]2)cc1	TMEM16A inh 100 | TMEM16A reconf inactive | TMEM16A Ca cntr inactive | YFP-HEK293 quench inactive | ClC-1 inh inactive
COc1ccc(N(C(=O)c2cnccn2)C(C(=O)NC2CCCCC2)c2ccc(Cl)cc2)cc1 (configuration not stated)	none
COC(=O)c1c(NS(=O)(=O)c2ccc(C)cc2)sc2c1CCC(C)C2 (configuration not stated)	TMEM16A inh 100 (no result: aSyn 5UTR inh) | TMEM16A reconf 30% | TMEM16A Ca cntr inactive | YFP-HEK293 quench inactive | ClC-1 inh inactive
O=C(Nc1cccc(CNCCc2c[nH]c3ccccc23)c1)c1ccccc1Cl	none
CC(CNS(=O)(=O)c1ccc(Cl)cc1)n1cncn1 (configuration not stated)	none
COc1ccc(-n2c(SCCC(=O)O)nnc2-c2ccncc2)cc1	TMEM16A inh 100 | TMEM16A reconf inactive | TMEM16A Ca cntr inactive | YFP-HEK293 quench inactive | ClC-1 inh inactive
CCCS(=O)(=O)N1CCC(C(=O)NCCCOC)CC1	TMEM16A inh 100 | TMEM16A reconf inactive | TMEM16A Ca cntr inactive | YFP-HEK293 quench inactive | ClC-1 inh inactive
Cc1cc(NC(=O)CN2C(=O)NC3(CCCCCC3)C2=O)ccc1Br	none (no result: aSyn 5UTR inh, TMEM16A inh, KLF5 inh)
CN(C)c1ccc(C(=S)Nc2ccccc2)cc1	none
O=C(NCC(c1cccs1)N1CCOCC1)c1ccccc1NS(=O)(=O)c1cccc([N+](=O)[O-])c1 (configuration not stated)	none
CCCOC(=O)c1[nH]c2c(c1C)C(=O)CC(c1ccc(OC)c(OC)c1)C2 (configuration not stated)	none
O=C(Oc1cccc(Nc2ncnc3ccccc23)c1)c1ccccc1Cl	TMEM16A inh 100 | TMEM16A reconf 18% | TMEM16A Ca cntr inactive | YFP-HEK293 quench inactive | ClC-1 inh inactive
CCCCN1C(=O)C(=O)N(CC(=O)Nc2ccccc2C(=O)OCC)C1=O	none
CCOC(=O)[C@H]1[C@H]2COc3ccccc3[C@@H]2N2C(=O)[C@@H](CO)NC(=O)[C@@]12C	none (no result: aSyn 5UTR inh, TMEM16A inh, KLF5 inh)
COc1ccc(-c2cn(Cc3ccc(C(=O)c4ccccc4)cc3)nn2)cc1	TMEM16A inh 25 (no result: TMEM16A act) | TMEM16A reconf 27% | TMEM16A Ca cntr inactive | YFP-HEK293 quench inactive | ClC-1 inh inactive
CCc1ccccc1N1CCN(S(=O)(=O)c2ccc(F)c(C)c2)CC1	none
COc1ccc(C(=O)NCCS(=O)(=O)NCc2ccccc2)cc1	none (no result: KLF5 inh)
